PLK1 PBD inh = PLK1 (human) polo-box domain binding inhibition. P53350. Plk1 PBD binding of FITC phosphopeptide, fluorescence polarization. Potency, µM, inactives show max response, negative = inhibition, most hits filed as inhibitors. actives 2.8% (n = 360,000). AID 720504; note: series mostly up to about 57 µM; % is set by controls: 0 for no effect and ±100 for the full control effect; nearly all actives have a fitted effect of over 65% in size
Target sequence (P53350 whole entry, looked up, the tested form may be a part): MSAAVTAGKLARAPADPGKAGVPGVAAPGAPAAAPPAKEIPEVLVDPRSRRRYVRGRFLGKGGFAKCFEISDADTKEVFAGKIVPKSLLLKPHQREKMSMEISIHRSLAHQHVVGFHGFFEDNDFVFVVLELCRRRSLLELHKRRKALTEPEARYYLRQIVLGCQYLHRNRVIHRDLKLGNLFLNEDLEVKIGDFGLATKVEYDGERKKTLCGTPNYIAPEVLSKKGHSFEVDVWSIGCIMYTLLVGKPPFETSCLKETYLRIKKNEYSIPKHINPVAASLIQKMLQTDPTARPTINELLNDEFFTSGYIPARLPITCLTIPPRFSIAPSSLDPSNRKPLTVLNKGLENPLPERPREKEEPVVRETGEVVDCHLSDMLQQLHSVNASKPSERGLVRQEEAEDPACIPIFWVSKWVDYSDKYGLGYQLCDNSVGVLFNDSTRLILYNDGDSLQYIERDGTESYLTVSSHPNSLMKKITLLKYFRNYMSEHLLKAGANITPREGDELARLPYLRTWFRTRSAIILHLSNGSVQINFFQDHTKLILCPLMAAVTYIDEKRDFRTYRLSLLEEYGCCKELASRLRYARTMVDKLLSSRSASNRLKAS
BAZ2B inh = BAZ2B (human) inhibition | Q9UIF8 | AlphaScreen BAZ2B-H3K14Ac peptide displacement | Potency, µM (highest dose often 114 µM), for inactives: top-dose activity change, negative = inhibition, hits mostly inhibitors | actives 4.4% (n = 360,000); note: % is set by controls: 0 for no effect and ±100 for the full control effect; nearly all actives have a fitted effect of over 60% in size
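AlphaScreen displacement: compounds (up to 110uM) incubated 30 min at room temperature with a preformed 50 nM BAZ2B/50 nM biotinylated H3K14Ac peptide complex in PBS pH 7.4 with Tween-20. Donor and acceptor beads at 10 ug/mL final added, 20 min light-protected before reading.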
Sfp inh = blocks B. subtilis Sfp PPTase activity. Q9F4F7. Biochemical Sfp PPTase activity, qHTS. Potency, µM, for the others: largest response in the series, negative = inhibition, actives largely listed as inhibitors. actives 3.5% (n = 310,000). AID 1490;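 note: the enzyme is Sfp with the accession as filed and its product quenches rhodamine fluorescence; 0% = enzyme reaction without inhibitor and -100% = no enzyme wells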
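Step 1, compound plus 15 nM Sfp-PPTase, 15 min, room temperature. Step 2, add rhodamine-CoA (5 uM) and BHQ-2-YbbR (12.5 uM). Step 3, read 525/598 nm fluorescence at 0 and 30 min.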
JMJD2A Tudor = JMJD2A Tudor domain (human) inhibition; AID 504339; Potency, µM (doses to about 114 µM), for the others: at the top dose activity change, negative = inhibition, usual class: inhibitors; O75164; actives 4.4% (n = 390,000); AlphaScreen JMJD2A-Tudor / H3K4me3 peptide binding; note: % is set by controls: 0 for no effect and ±100 for the full control effect; nearly all actives have a fitted effect of over 50% in size
G9a block = blocks human histone lysine methyltransferase G9a | G9a H3K9 monomethylation, AlphaScreen, 2 h | actives 8.8% (n = 350,000) | Potency, µM (titrated, usually from 102 µM), for inactives: at the top dose activity, negative = inhibition, most hits filed as inhibitors; note: % is set by controls: 0 for no effect and ±100 for the full control effect; nearly all actives have a fitted effect of over 75% in size
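AlphaScreen read-out: biotin-H3K9 peptide (500 nM) methylation by 20 nM enzyme with 20 uM SAM, 2 h at room temperature after 15 min compound preincubation; anti-monomethyl H3K9 antibody plus donor/acceptor beads, 10 min dark.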
HP1b chromo inh = blocks HP1-beta chromodomain binding to methylated histone tails; P83916; AlphaScreen HP1-beta / biotin-H3K9me3 peptide binding; Potency, µM (titrated, usually from 114 µM), without a hit: top-dose activity change, negative = inhibition, actives largely listed as inhibitors; actives 0.56% (n = 390,000); note: nearly all actives have a fitted effect of over 70% in size
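Compound inhibition of the preformed complex between 50 nM HP1-beta and 50 nM biotinylated H3K9me3 peptide was read by AlphaScreen. Buffer was PBS pH 7.4 with 0.01% Tween-20. Incubations ran 30 min at room temperature, with 10 ug/mL donor/acceptor beads.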
* = called active by the depositor; ? = inconclusive; . = no result given; [ ] = dose if it differs, or a comment. Only some compounds are listed: those with a hit (about 12% of all), similar ones and a draw of the others. Calls come from the whole dose curve; as a rule, active = well fitted curve in the direction sought with a large enough effect; inconclusive = small, poorly fitted or top-dose-only effect, or another doubt; inactive = no such curve, though single readings can be large; an effect the other way counts as inactive or inconclusive. Potency is the fitted concentration of half-maximal effect.

SMILES	PLK1 PBD inh	BAZ2B inh	Sfp inh	JMJD2A Tudor	G9a block	HP1b chromo inh
Cc1ccc(-c2cc(-c3n[nH]c(=S)n3C)c3ccccc3n2)cc1	?	?	?	?	2µM*	-30%
CN1CCCCc2c1nc1ccccc1c2N (tested in a mixture with another compound)	-4%	-5%	10%	-7%	?	35%
O=C(CCn1nnc2ccccc21)N1CCC(O)(c2cccc(F)c2)CC1	27µM*	-2%	3%	50µM*	8%	-11%
S=c1nn[nH]n1C12CC3CC(CC(C3)C1)C2	?	?	?	50µM*	1.4µM*	-5%
CC[C@@H]1/C=C(\C)C[C@H](C)C[C@H](OC)[C@H]2O[C@@](O)(C(=O)C(=O)N3CCCC[C@H]3C(=O)O[C@H](/C(C)=C/[C@@H]3CC[C@H](Cl)[C@H](OC)C3)[C@H](C)[C@@H](O)CC1=O)[C@H](C)C[C@@H]2OC	.	.	12%	.	-16%[12.7 µM]	.
CC(C)(C)C(=O)CSc1nnc(Nc2ccccc2)s1	-2%	10%	7%	-7%	?	28%
Cc1cc(C)c(O)c(N)c1	.	?	20µM*	.	2.2µM*	.
COc1ccc(S(=O)(=O)N2CCN(C3CCCC(C)C3)CC2)cc1 (centres undefined)	-7%	18µM*	-26%	1.3µM*	7.1µM*	45µM*
CC(C)(C)c1ccc(C(=O)NNC(=O)C2CCCCC2)cc1	-10%	?	4%	-7%	?	52%
COc1cc(-c2noc(C3CC(=O)N(c4cc(C)ccc4C)C3)n2)cc(OC)c1OC (centres undefined)	.	-15%	.	-19%	11%[59 µM]	17%
CCOC(=O)N(CC)OC(=O)Nc1ccc(Cl)cc1	8.4µM*	-6%	16%	-19%	24%[12.7 µM]	-9%
C/C(=N\NC(=O)c1cc2ccccc2cc1O)c1cc2ccccc2o1	-13%	2%	-1%	-35%	1%	8%
O=C(O)CC1CC(O)CCC1=O (centres undefined)	-9%	.	.	.	.	.
CC(c1ccccc1)n1c(-c2cccs2)nc2c(c(=O)c3ccccc3n2C)c1=O (centres undefined)	-10%	?	79µM*	-20%	32%[12.7 µM]	8%
CCCOc1ccc(C2C(C(=O)c3cc4ccccc4o3)=C(O)C(=O)N2c2cc(C)on2)cc1 (centres undefined)	?	-30%	7%	?	32µM*	9%
COc1cccc(NC(=S)N(Cc2ccc(C(=O)O)cc2)Cc2ccc(OC)c(OC)c2)c1	-24%	5%	6%	-15%	?	28%
O=C1c2ccccc2CC1Sc1nnc(-c2ccccn2)o1 (centres undefined)	24µM*	11%	?	-29%	?	14%
COC(=O)CCCc1nc2ccccc2s1	?	-3%	20%	8%[11.4 µM]	63%[59 µM]	-6%
Cc1cccc(Nc2c([N+](=O)[O-])cc(C(=O)N3CC(=O)Nc4ccccc43)cc2[N+](=O)[O-])c1	-17%	?	16%	?	11µM*	-16%
COc1cc(CC(=O)NC(c2ccccc2)c2ccccc2)cc(OC)c1OC	21µM*	-3%	4%	?	7%[59 µM]	-6%
CCOc1ccc(NC(=S)N(CCc2c(C)[nH]c3ccc(C)cc23)Cc2ccco2)cc1	-3%	-6%	9%	?	71µM*	-4%
COC(=O)CCC(=O)Oc1ccc(OC(=O)CCC(=O)OC)cc1	.	-2%	5%	.	50µM*	.
Cc1cc(C(=O)COC(=O)CC2Sc3ccccc3NC2=O)c(C)n1-c1ccc(Br)cc1 (centres undefined)	-8%	-39%	-6%	-27%	56µM*	-2%
CCN(Cc1cccs1)C(=O)CN1CCN(S(=O)(=O)c2ccc3c(c2)OCCCO3)CC1	0%	9%	.	-6%	45µM*	24%
CCCCCN1C=CC=C/C1=C\C=C(C#N)C#N	?	?	-3%	-24%	?	-10%
SMILES	PLK1 PBD inh	BAZ2B inh	Sfp inh	JMJD2A Tudor	G9a block	HP1b chromo inh
N#Cc1ccc(CSc2nnc(-c3ccc(Br)cc3)o2)cc1	.	-13%	.	-4%	7%[59 µM]	38%
O=C(Nc1ccccc1F)c1ccc(CSc2ncccn2)cc1	-13%	-16%	10%	1%	?	23%
COc1ccc([N+](=O)[O-])cc1C(=O)C(=O)c1ccccc1	-18%	-6%	-2%	-29%	.	18%
CN(C)c1ccc(/C=C/C(=O)c2ccccc2)cc1[N+](=O)[O-]	-10%	14µM*	-15%	45µM*	?	?
CCCC(=O)Nc1ccc(C2C(=O)c3ccccc3C2=O)cc1	5%	?	0%	-24%	79µM*	-16%
Cc1ccc2c(c1)c1c3n2CCN(C=O)C3CCC1 (centres undefined)	-19%	?	2%	?	50µM*	-15%
COc1ccc(C2=NN(S(C)(=O)=O)C(c3cccs3)C2)cc1OC (centres undefined)	-5%	-18%	6%	-20%	-6%	34%
COc1ccc2nc3cc(Cl)ccc3c(Nc3ccc(O)c(CN4CCN(C)CC4)c3)c2c1	-3%	.	.	32µM*	.	16µM*
N#Cc1ccccc1NC(=O)CN1C(=O)NC(Cc2c[nH]c3ccccc23)C1=O (centres undefined)	4%	-3%	.	-10%	10µM*	25%
CCNC(=O)C1CCCN(C(=O)c2ccccc2OC(F)(F)F)CC1 (centres undefined)	3%	.	.	.	.	.
CCCN(CCC)CCCNC(=O)C1CCCN(Cc2nc(-c3ccc(Cl)cc3)oc2C)C1 (centres undefined)	.	-8%	.	-10%	-33%[59 µM]	14%
Cc1c(CC(=O)O)c(=O)oc2c(C)c(OCc3ccccc3Br)ccc12	-26%	50µM*	2%	?	-10%	27%
COc1ccc(OC)c(NC(=O)CC(=O)Nc2ccc3nc4n(c(=O)c3c2)CCCCC4)c1	.	-14%	.	-13%	-26%[59 µM]	23%
Cc1ccc2c(c1)-c1c(cnn1CC(=O)NC(C)CCc1ccco1)CO2 (centres undefined)	-12%	-32%	?	-28%	45µM*	3%
Cc1cc(C(=O)CCl)c(C)n1Cc1ccco1	?	?	-24%	?	-43%	?
CCN(CC)c1ccc(N=C2C=CC(=O)C=C2NC(C)=O)cc1	-16%	.	.	10µM*	.	25µM*
COc1ccc(NC(=O)c2sc(=S)[nH]c2N)cc1	?	?	56µM*	35µM*	?	-27%
Cc1cc2c(OCC(O)CNC3CCCCC3)cccc2[nH]1 (centres undefined)	-3%	-32%	5%	?	?	15%
COc1ccc(C(=O)N2CCN(Cc3ccc(OC)c(OC)c3)CC2)cc1	7%	?	-12%	3.2µM*	?	?
COc1ccccc1CNC(=O)CCS(=O)(=O)Cc1ccc(C)cc1	27µM*	-18%	16%	-22%	?	-4%
COc1ccc(-c2nc3ccccc3c(=O)n2NC(=O)c2cccnc2Cl)cc1OC	-8%	3%	32%	-5%	-9%	29%
COc1ccc(Nc2cc(C)c3c(O)cccc3n2)cc1	27µM*	45µM*	?	-28%[11.4 µM]	.	-13%
